# Measurements published in the supplement of paper PMC8726507.
# Tested on: Plasmodium falciparum NF54-HGL (transmission to Anopheles stephensi)
# Experiment: percentage of barcode signal found in uninfected mosquitoes (transmission-blocking activity); higher = stronger blocking of transmission to mosquito, active = 80 or more
# Details: 10 µM; gametocyte preincubation time 24 h; readout time post-feed 8 days
# Protocol: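 The mixture was fed to Anopheles stephensi in 96-well plates as blood meals tagged with DNA-barcoded Asaia bacteria. Eight days later, mosquitoes were classed infected or uninfected by luminescence (mean + 5 SD of unfed controls). Barcodes were quantified by Luminex MagPlex-TAG in the pooled uninfected and infected Asaia cultures, background-corrected, and the score is % of barcode signal in uninfected mosquitoes = 100*Iu/(Iu+Ii).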
row,SMILES,percentage of barcode signal found in uninfected mosquitoes
1,CC(C)C(C(=O)Nc1ccc(S(=O)(=O)N(C)C)cc1)c1ccc(Cl)cc1 (stereo not drawn),49.7% (inactive)
2,O=C(Nc1cccnc1)c1c(O)c2cccc3c2n(c1=O)CC3,20.2% (inactive)
3,COc1cc(NC(C)CCCN)c2ncccc2c1 (stereo not drawn),48.2% (inactive)
4,c1ccc(-c2cc(N3CCCCC3)c3ccccc3n2)nc1,53.1% (inactive)
5,O=C(C1CCCCC1)N1CC(=O)N2CCc3ccccc3C2C1 (stereo not drawn),51.6% (inactive)
6,FC(F)(F)c1cnc(Sc2nnc(-c3ccncc3)o2)c(Cl)c1,68.8% (inactive)
7,Cc1ccc(NC(=O)c2nc[nH]c2C(=O)Nc2nc3ccccc3[nH]2)c(C)c1,73.8% (inactive)
8,O=C(Nc1nc(-c2ccccn2)cs1)c1cncn1-c1ccccc1,21.4% (inactive)
9,O=C(Nc1nnc(-c2ccc(Cl)s2)o1)c1ccc(Cl)s1,0.515% (inactive)
10,O=C1COCc2ccc(Br)cc2N1Cc1ccc(C(F)(F)F)cc1,22.4% (inactive)
11,CNc1nnc(Sc2cnn(-c3ccccc3)c(=O)c2Cl)s1,76.3% (inactive)
12,O=C(COc1cccc(F)c1)Nc1nc(-c2ccccn2)cs1,38.7% (inactive)
13,O=C(NC1CC1)c1ccc(N2CCC(Cc3ccccc3)CC2)nc1,77.8% (inactive)
14,Cc1ccc(S(=O)(=O)N2CCN(C(=O)c3cc(-c4ccccc4)[nH]n3)CC2)cc1,69.8% (inactive)
15,CS(=O)(=O)c1ccc(C(=O)N(CC2CCCO2)c2nc3ccccc3s2)cc1[N+](=O)[O-] (stereo not drawn),63.1% (inactive)
16,CN(C)c1cc(NC(=O)Nc2ccccc2)c2ccccc2n1,88.3% (active)
17,CCc1c(C)nc(-n2nc(C)cc2NC(=O)c2ccccc2SC)[nH]c1=O,53.6% (inactive)
18,Cc1nc(-c2ccccn2)nc(NCCc2ccc(S(C)(=O)=O)cc2)c1Cl,67% (inactive)
19,Cc1ccc(C(=O)Nc2ccc(S(=O)(=O)O)c3cc(S(=O)(=O)O)cc(S(=O)(=O)O)c23)cc1NC(=O)c1cccc(NC(=O)Nc2cccc(C(=O)Nc3cc(C(=O)Nc4ccc(S(=O)(=O)O)c5cc(S(=O)(=O)O)cc(S(=O)(=O)O)c45)ccc3C)c2)c1,32.8% (inactive)

# Same assay, conditions: 20 µM; gametocyte preincubation time 24 h; readout time post-feed 8 days
row,SMILES,percentage of barcode signal found in uninfected mosquitoes
1,CC(C)(C(=O)Nc1ccc(F)cc1)n1cc(-c2ccccc2F)cn1,0.429% (inactive)
2,Cc1nc(-c2ccccn2)nc(N(C)CCc2ccccc2)c1Cl,92% (active)
3,Nc1ccc2ncnc(Nc3ccc(OCc4cccc(F)c4)c(Cl)c3)c2c1,17.8% (inactive)
4,COc1ccc(-c2nnc3ccc(-c4cccc(C(C)C)c4)cn23)cc1OC,47.3% (inactive)
5,c1ccc(C[C@@H]2CN(c3nccc(Oc4ccc(-n5ccnc5)cc4)n3)CCN2)cc1,35.3% (inactive)
6,O=C(Nc1cccc(-c2ccc(NCCCN3CCCC3)nc2)c1)c1ccccc1,29.8% (inactive)
7,Nc1ncc(Br)cc1-c1nc2cc(Cl)cnc2[nH]1,21.4% (inactive)
8,CC(C)(C)c1ccc(N[C@@H]2CCCC[C@H]2NC(=O)c2ccco2)cc1,31.3% (inactive)
9,CCC(C)NC(=O)c1ccc(NC(=O)C2(c3ccccc3)CCCC2)cc1 (stereo not drawn),47.5% (inactive)
10,O=C1[C@@H](Oc2ccccc2)[C@@H](c2ccc(Cl)cc2)N1CCn1cnc2c(NCc3ccccc3)ncnc21,1.2% (inactive)
11,NCCC(O)C(=O)N[C@@H]1C[C@H](N)[C@@H](OC2O[C@H](CN)[C@@H](O)[C@H](O)[C@H]2O)[C@H](O)C1OC1O[C@H](CO)[C@@H](O)[C@H](N)[C@H]1O (stereo partly drawn),37.6% (inactive)
12,C[C@H](C(N)=O)N1CCCC[C@@H]1c1ccc(OCc2cccc(F)c2)cc1,17.3% (inactive)
13,CN1CCC(c2cc(-c3ccncc3)c(-c3ccc(F)cc3)[nH]2)CC1,78.1% (inactive)
14,CC(C)n1nc(-c2cc3c(Cl)cccc3[nH]2)c2c(N)ncnc21,53.6% (inactive)
15,O=[N+]([O-])c1cn2c(n1)OC[C@@H](OCc1ccc(OC(F)(F)F)cc1)C2,17% (inactive)
16,CC(=O)NCC1CN(c2ccc(-c3ccc(CNCc4cn[nH]n4)cc3)c(F)c2)C(=O)O1 (stereo not drawn),9.84% (inactive)
17,Cc1nn(C(=O)Nc2cccc(C(F)(F)F)c2)c(C)c1Sc1ncccn1,2.49% (inactive)
18,Nc1ccc(C(=O)Nc2ccc(-c3nc4ccccc4o3)cc2)cc1,-0.842% (inactive)
19,CCS(=O)(=O)N(Cc1ccco1)Cc1cc2ccc(C)cc2nc1O,-1.14% (inactive)
